Laboratory results reported in PubChem BioAssay (Tox21).
Results filed as inconclusive are left out. Activity calls are given as the source filed them. The call rests on the fitted dose curve; in most records, active means well fitted activation curve with a large enough effect in the repeat runs; inconclusive means weak or mixed curves; inactive means flat fitted curve, though single readings scatter.

test: A CellTox Green Cytotoxicity Assay to monitor cytotoxicity in HepG2 cells - 32 hour (AID 1224883); conditions: CellTox Green fluorescence; series mostly up to 76.8 µM; cytotoxicity increase: at the top concentration; further: nearly all actives have a fitted effect of over 50% in size
Text: National Center for Advancing Translational Sciences [NCATS]
NIH Chemical Genomics Center [NCGC]
U.S. Environmental Protection Agency [EPA]
National Institutes of Environmental Health Sciences [NIEHS]
National Toxicology Program [NTP]
Cell-based models are critical for drug discovery. Determining the natural cytotoxic effects resulting from test compounds is an essential research activity. A CellTox Green Cytotoxicity Assay to monitor cytotoxicity in real time of continues cell culture during 40 hours of the compound treatment was used to screen Tox21 10K library compounds in HepG2 cells. CellTox Green Cytotoxicity Assay is a nonlytic, homogeneous, biofluorescent method to measure cytotoxicity in cell culture after experimental manipulation. The assay system uses a proprietary asymmetric cyanine dye that is excluded from viable cells but preferentially stains the dead cell's DNA. […] Viable cells produce no appreciable increases in fluorescence. Therefore, the fluorescence signal produced by the binding interaction with dead cell DNA is proportional to cytotoxicity.
The mixture of HepG2 cell suspension and reagents were dispensed at 600cells/6 ul/well in 1536-well tissue culture treated black solid bottom plates using a Multidrop dispenser. After the assay plates were incubated at a 37 C/5% CO2 incubator for 5 hours, 23 nL of compounds dissolved in DMSO, positive and negative controls was transferred to the assay plate by a pintool work station. The plates were incubated at 37 C for 40 hours. The fluorescence intensity were measured at 0h, 8h, 16h, 24h, 32h and 40h time points using ViewLux plate reader during compound treatment.
On the % scale 0 is the no-effect control and ±100 the full control effect; potency means the concentration at half of the fitted maximal effect.

SMILES	cytotoxicity increase	Potency
CCN(Cc1ccccc1)c1ccccc1	-0.0345% (inactive)	
C=C(C)C(=O)OCC1CCCO1 (stereo not given)	-3.4% (inactive)	
C=CCCCCCCCCC(=O)OCC	-3.37% (inactive)	
CC1=C(C/C=C(\C)CCC[C@H](C)CCC[C@H](C)CCCC(C)C)C(=O)c2ccccc2C1=O	5.63% [at 35.3 µM] (inactive)	
O=C(O)c1cc(C(=O)O)cc(C(=O)O)c1	-7.93% (inactive)	
Cc1nc(C2CCCCC2)c(-c2ccc(S(N)(=O)=O)c(F)c2)o1	9.45% [at 35.3 µM] (inactive)	
CN(C)[C@@H]1C(=O)C(C(=O)NCN2CCCC2)=C(O)[C@@]2(O)C(=O)C3=C(O)c4c(O)cccc4[C@@](C)(O)C3C[C@@H]12 (stereo not given in full)	-13.3% [at 35.3 µM] (inactive)	
COc1cc2c(cc1OC)-c1cc3ccc(OC)c(OC)c3c[n+]1CC2	6.62% (inactive)	
CCCCCCCCCCCCSC	-1.76% (inactive)	
CCC(C)(CN(C)C)OC(=O)c1ccccc1 (stereo not given)	-11% [at 35.3 µM] (inactive)	
CC(=O)NC(=O)c1ccccc1O	-14.6% [at 35.3 µM] (inactive)	
CCC(C(=O)NC(=O)NC(C)=O)c1ccccc1 (stereo not given)	-1.6% [at 35.3 µM] (inactive)	
CCCCCCC#CC(=O)OC	15.1% (inactive)	
CCOc1ccccc1OCC	-5.06% (inactive)	
NO	-3.77% (inactive)	
CC1=NN(c2cccc(S(=O)(=O)O)c2)C(=O)C1	2.26% (inactive)	
O=S(=O)(O)c1cc(O)c(O)c(S(=O)(=O)O)c1	-0.534% (inactive)	
[O-][n+]1cccc(CO)c1	1.42% [at 35.3 µM] (inactive)	
Cc1ncc([C@@H](CCCCCCc2ccc3c(n2)NCCC3)CC(=O)O)cn1	-5.11% (inactive)	
NC(=O)N[C@@H](CCC(=O)O)C(=O)O	19.2% [at 35.3 µM] (inactive)	

SMILES	cytotoxicity increase	Potency
c1coc(CNc2ncnc3nc[nH]c23)c1	0.583% (inactive)	
Cc1nc2ccc(CN(C)c3ccc(C(=O)N[C@@H](CCC(=O)O)C(=O)O)s3)cc2c(=O)[nH]1	7.24% [at 35.3 µM] (inactive)	
Nc1ccn([C@@H]2O[C@H](CO)[C@@H](O)C2(F)F)c(=O)n1	21.5% [at 35.3 µM] (inactive)	
CC(C)C[C@@H](N)C(=O)O	-8.17% [at 15.8 µM] (inactive)	
CN1CCC(=C2c3ccccc3CCc3cccnc32)CC1	-1.24% [at 35.3 µM] (inactive)	
CC(=O)OCC(=O)[C@@]1(O)[C@H](C)C[C@H]2[C@@H]3CCC4=CC(=O)C=C[C@]4(C)[C@@]3(F)[C@@H](O)C[C@@]21C	-3.72% [at 35.3 µM] (inactive)	
CC(=O)C1CCCCC1=O (stereo not given)	-2.71% (inactive)	
CCCCOC(=O)CCC(C)=O	-7.73% (inactive)	
CC(=O)O[C@@]12CO[C@@H]1C[C@H](O)[C@@]1(C)C(=O)[C@H](O)C3=C(C)[C@@H](OC(=O)[C@H](O)[C@@H](NC(=O)OC(C)(C)C)c4ccccc4)C[C@@](O)([C@@H](OC(=O)c4ccccc4)[C@H]21)C3(C)C		6.7 nM (active)
CCOC(=O)C(=O)CCCCCCl	1.24% [at 35.3 µM] (inactive)	
OCCCCCO	-11.1% (inactive)	
CCCCOCCOC(=O)COc1cc(Cl)c(Cl)cc1Cl	-8.75% (inactive)	
O=C(O)CCSCCC(=O)O	2.1% (inactive)	
COc1ccc2cc1Oc1cc3c(cc1OC)CC[N+](C)(C)[C@H]3Cc1ccc(cc1)Oc1c(OC)c(OC)cc3c1[C@@H](C2)[N+](C)(C)CC3	1.16% [at 35.3 µM] (inactive)	
Cc1ccc(C(=O)c2ccccc2)cc1	25.5% (inactive)	
CCCO[Si](OCCC)(OCCC)OCCC	-0.0101% (inactive)	
CCN(CC#N)c1cccc(C)c1	1.21% (inactive)	
O=Cc1cccc(Br)c1	3.18% (inactive)	
CCCCCC(C)N (stereo not given)	-10.9% [at 35.3 µM] (inactive)	
CC1=CC(=O)[C@H]2C[C@@H]1C2(C)C	-4.71% (inactive)	
